The record followed here is PubChem BioAssay (NCI).

SMILES strings stand for the structures. Values joined by “and” are separate entries in the source; they are usually repeats but may differ in a detail not shown here. Equal values may be shown once. Compounds without any hit were thinned out: in the full panel of roughly 83,000, 20% have a hit.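 Each cell line was grown in a 96-well plate and treated with one concentration of compound for 48 hours. Values below 10 were considered active.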 Values without a mark were called inactive. Active and inactive are the calls of the source.

The subject of this assay is HL-60(TB) leukemia. The assay is described as follows: NCI-60 one-dose screen, 48 h (100 = growth as untreated, 0 = no growth, -100 = all killed). The conditions noted are these: 10 µM unless noted.
As to `CC(C(=O)O)n1cc(C#N)c(=O)[nH]c1=O` (stereo not given), the growth was 104% and 90.4%.

For `CSc1nc(N)nc2c1ncn2C`, the growth was 75.8%.

Take `CCOC(=O)c1cc(CC)sc1NC(=O)CC(C)=O`: the growth was 51.4%.

As to `Cc1ccc(Cl)c(NS(=O)(=O)c2ccc(-c3cnc(C4CC4)o3)cc2)c1`, the growth is -22% (active).

In the case of `COc1cccc([C@H]2c3[nH]c4ccccc4c3C[C@H]3C(=O)N(CCCCCCC(=O)NO)CC(=O)N23)c1`, the growth was 31%.

Consider `O=C(Nc1cccc(-n2ccc3c(NC(=O)c4ccccc4)nccc32)c1)c1ccc(N2CCOCC2)c(C(F)(F)F)c1`, for which the growth was -7.22% (active).

Consider `O=C(O)C(Cc1ccc(OS(=O)(=O)Cc2ccccc2)cc1)NS(=O)(=O)Cc1ccccc1` (stereo not given), for which the growth was 109% and 82.6%.

Consider `Cc1ccc(Nc2nnc(-c3cc(-c4ccncc4)n(-c4ccccc4)n3)s2)cc1`, for which the growth was 66.3%.

Take `COc1cccc(C2CC(c3cc(OC)c(OC)c(OC)c3)=NN2)c1` (stereo not given): the growth is 55.1%.

For the molecule `CCC1CCC(C)NC1` (stereo not given), the growth was 99.4%.

Regarding `c1cc(N2CCCC2)c2nc(-c3[nH]ncc3Nc3ncnc4[nH]ccc34)[nH]c2c1`, the growth is -15.9% (active).

For the molecule `O=[N+]([O-])c1ccc(Sc2ccncn2)c([N+](=O)[O-])c1`, the growth was 16.8%.

For `CCOC(=O)c1c[nH]c2cc(OCC3CC3)c(OCC3CC3)cc2c1=O`, the growth was 104%.

Turning to `Cc1ccccc1NC(=O)c1sc2nc(C)c(C(=O)/C=C/c3ccccc3)cc2c1N`, the growth was 8.8% (active).

Turning to `O=C(Cn1c2c(c3ccccc31)CCCC2)Nc1ccc(-c2nc3ccccc3s2)cc1`, the growth was 99.1%.
